Screens: PubChem BioAssay, several laboratories
Most compounds without a hit are left out; they make up all but 4.9% or so of the library.
HSF1 inhib = HSF1 inhibition; NIH3T3-HGL HSE-luciferase, MG132-induced, luminescence 8 h; active compounds read low; activity change, negative = inhibition, % at 7.5 µM (by protocol); 300,000 tested, 0.77% active; AID 2098;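 active = more than half of replicate wells show activity change below -50%, luminescence cut by over half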;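 also: luciferase reports HSF-1 transcriptional activity via heat shock element; 0% = median of DMSO wells and -100% = zero luminescence signal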
dFosB activator = enhances mouse delta FosB homodimer DNA binding; P13346; purified delta FosB, TAMRA-CDK5 oligo fluorescence polarization; percent of positive-control signal above neutral wells; activation, % at 25 µM; 340,000 tested, 0.99% active; AID 493131;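 active = mean activation above about 17%, with every replicate also reaching it, limit read from the data, passing the limit was not always enough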
HSP90 inh = inhibitors of HSP90 luciferase refolding in rabbit reticulocyte lysate | luciferase refolding luminescence, 3 h | inhibition, % at 5.6 µM | 290,000 tested, 0.91% active | AID 1789;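 active = inhibition above the screen-wide mean plus 3 SD, computed separately per campaign, cut at about 16% in these data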;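 also: 0% = DMSO wells and 100% = 60 µM geldanamycin wells; inhibitors lower the luminescence because luciferase stays unfolded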
Platelet DG rel = modulates dense granule release in human platelets | human platelet-rich plasma, SFLLRN dense granule ATP release, luminescence | inhibition, %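 (compounds screened at 7.5 µM in platelet-rich plasma)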 | 300,000 tested, 0.22% active;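 active = mean replicate score, as percent of positive control, at or above 50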
HSF-1 act = increases HSF-1 driven luciferase reporter signal; 300,000 tested, 1.7% active; NIH3T3-HGL HSF-1 luciferase reporter, MG132, 8 h; 100% = twice DMSO control signal; AID 504408; activation, % at 9 µM;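 active = mean replicate activation of at least 50% with a set share of replicates each reaching 50%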;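 also: 0% = median of the neutral control wells and 100% = twice that signal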
MPTP inh = inhibitors of mitochondrial permeability transition pore; isolated mouse mitochondria, Ca2+ swelling absorbance, 30 min; inhibition, % at 10 µM; 360,000 tested, 1.4% active;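 active = inhibition of 50% or more, scaled per plate between neutral and stimulator controls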;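 also: 0% = DMSO wells given calcium and 100% = 1 mM EGTA wells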
HSP90 inh confirm = HSP90 inhibition, confirmation assay; AID 1846; rabbit reticulocyte lysate, luciferase refolding luminescence, 3 h; 2,300 tested, 64% active; inhibition, % at 5.9 µM; shares compounds with HSP90 inh; in the data active = inhibition above about 18%;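 also: 0% = vehicle wells and 100% = reference inhibitor wells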
luciferase ctr = firefly luciferase inhibition, HSP90 counter-screen | inhibition, % at 5.9 µM | 2,300 tested, 48% active | shares compounds with HSP90 inh | purified native firefly luciferase, luminescence;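 active = inhibition above the mean inhibition of all tested sample wells plus 3 SD, cut at about 10% in these data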;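 also: 0% = DMSO with luciferase and 100% = wells lacking luciferase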
Target sequence (P08659 whole entry, looked up): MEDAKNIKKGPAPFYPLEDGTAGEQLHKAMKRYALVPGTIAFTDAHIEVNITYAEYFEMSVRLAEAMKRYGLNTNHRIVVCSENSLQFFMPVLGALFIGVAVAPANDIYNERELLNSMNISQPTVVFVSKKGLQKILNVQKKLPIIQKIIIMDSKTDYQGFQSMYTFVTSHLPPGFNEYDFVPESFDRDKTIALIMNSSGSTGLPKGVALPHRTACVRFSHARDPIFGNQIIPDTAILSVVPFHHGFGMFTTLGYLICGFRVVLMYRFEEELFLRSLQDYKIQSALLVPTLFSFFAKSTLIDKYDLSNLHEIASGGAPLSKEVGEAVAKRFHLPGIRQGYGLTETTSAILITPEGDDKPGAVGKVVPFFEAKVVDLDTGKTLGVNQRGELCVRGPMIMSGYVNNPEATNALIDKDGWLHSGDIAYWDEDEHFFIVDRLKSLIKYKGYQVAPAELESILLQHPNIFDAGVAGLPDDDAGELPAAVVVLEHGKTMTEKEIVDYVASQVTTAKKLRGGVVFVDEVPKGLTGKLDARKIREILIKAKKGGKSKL
* hit, by the source's call; ? = inconclusive; / = not tested or not shown.

SMILES	HSF1 inhib	dFosB activator	HSP90 inh	Platelet DG rel	HSF-1 act	MPTP inh	HSP90 inh confirm	luciferase ctr
CC(=O)NC1CC2CCCC(C1)N2C(=O)Nc1ccccc1C (configuration not stated)	/	3.7	/	/	/	0.6	/	/
CCCCCCN1C=CC(=C2C(=O)c3ccccc3C2=O)C=C1	?	0.5	48.5*	8.0	-58.6	-3.2	83.9*	77.9*
CC(=O)c1sc(NC(=O)C2COc3ccccc3O2)nc1C (configuration not stated)	-1.3	-7.3	42.6*	-5.4	-4.6	-0.3	69.7*	65.7*
c1ccc(-c2csc(-n3cccn3)n2)cc1	17.7	0.7	1.0	1.1	10.8	-0.4	/	/
COC(=O)C[C@H]1C=C[C@H](NC(=O)c2ccccn2)[C@@H](CO)O1	/	/	/	/	/	-1.5	/	/
COc1ccc(-n2nc([N+](=O)[O-])c(=NCCCN3CCCC3=O)n2O)cc1	-6.1	-1.5	-0.8	0.2	-5.2	0.0	/	/
CCC(=O)Nc1ccc2nc(C3CC3)n(Cc3ccc(C(C)(C)C)cc3)c(=O)c2c1	-59.0*	-3.0	21.5*	8.9	-64.5	7.4	20.8*	17.0*
CC(C)(C)c1ccc(-n2nc(C(N)=O)c(O)cc2=O)cc1	4.0	-3.3	3.7	10.0	-9.2	0.0	/	/
Cc1cccc(/C(N)=N/OC(=O)c2ccc(Cl)cc2Cl)c1	6.4	-10.5	21.4*	?	0.7	6.7	37.4*	49.7*
CCSc1nnc(NC(=O)C(C)(C(F)(F)F)C(F)(F)F)s1	-7.5	2.6	-1.9	1.5	-5.5	26.0	/	/
CS(=O)(=O)c1ccc(-c2cn3cc(C(=O)O)ccc3n2)cc1	-14.6	-5.8	63.2*	11.1	-13.4	-0.6	74.6*	3.0
COc1ccc(C(=O)O/N=C(\N)c2ccccc2Cl)cc1OC	14.4	-14.2	0.9	-5.9	9.1	-1.4	/	/
Cc1cc(C)c(C(=O)N2CCC(N3CCC(C(=O)NC(C)C)CC3)CC2)o1	2.7	-8.9	1.7	7.9	2.7	0.4	/	/
COc1ccccc1NC(=O)c1cc(N)cc(C(=O)Nc2ccccc2OC)c1	-5.0	-1.5	/	21.7	-1.1	3.3	/	/
Cc1cc(C)n2c(=O)[nH]nc2c1	/	1.8	/	/	/	-1.8	/	/
C/C(=N\OCc1cccc(C(=O)O)c1)c1ccc(Cl)cc1	7.4	/	71.2*	-4.0	11.0	10.6	85.7*	87.4*
COc1ccc(-c2noc(N3CCC(C(=O)NCc4ccc(F)cc4)CC3)n2)cc1	-3.3	-2.5	1.6	1.6	-0.8	-0.7	/	/
O=C(Nc1cccc(O)c1)c1noc2c1CCc1ccccc1-2	6.1	-17.8	40.2*	50.8*	15.3	2.4	60.7*	53.7*
CC(C)Cc1cc(C(=O)Nc2cccc(O)c2)no1	7.7	-1.2	38.5*	42.9	20.8	1.8	71.1*	64.6*
O=C1Nc2ccccc2Cc2ccccc21	/	/	/	/	/	-0.3	/	/
COC(=O)N(C)c1nc2ccccc2s1	4.3	-0.7	1.5	-13.5	13.1	0.7	/	/
Cc1ccc2c(c1)C(=O)C(=O)N2CCOc1ccccc1	1.3	-7.2	21.3*	4.8	-11.8	0.4	3.4	-25.6
Nc1c(C(=O)OCC2CCCO2)c2nc3ccccc3nc2n1C1CCCC1 (configuration not stated)	4.9	-4.3	17.2*	-0.2	21.0	5.0	-1.7	-7.7
COc1ccc(-c2cccc(NC(=O)c3cccs3)c2)nn1	4.1	-14.6	/	-5.8	6.2	-2.4	/	/
COc1ccc(OC)c(N/C=C/C(=O)c2ccccc2)c1	-42.8	-4.1	70.3*	83.2*	-53.9	1.2	92.2*	84.5*
SMILES	HSF1 inhib	dFosB activator	HSP90 inh	Platelet DG rel	HSF-1 act	MPTP inh	HSP90 inh confirm	luciferase ctr
Cc1cc(C)n2c(NC3CCCCC3)c(CC(C)C)nc2n1	/	/	/	/	/	0.9	/	/
Cc1ccc(N(C)S(=O)(=O)c2cccc(C(=O)NC3CC(C)(C)NC(C)(C)C3)c2)cc1	0.7	-3.0	/	11.2	2.5	-0.9	/	/
Cc1nc(NC(=O)c2ccc(F)cc2)sc1C(=O)Nc1ccc2c(c1)CCC2	18.1	-5.0	39.0*	1.7	21.2	0.1	45.7*	-17.3
Cc1ccc(/C(N)=N/OC(=O)c2ccc(C)cc2Cl)cc1	-63.5*	4.6	27.7*	4.7	-70.4	0.4	60.2*	56.1*
O=C(O)c1ccc(NNC(=S)Nc2cc(C(F)(F)F)ccc2Cl)cc1	-1.6	-14.6	60.7*	-19.1	7.3	1.3	53.5*	53.5*
O=C(O)c1cc(N/N=C/c2ccc(N3CCOCC3)cc2)ccc1Cl	1.7	0.7	38.8*	-2.1	-2.1	-0.2	82.8*	64.7*
COc1cc(/C=N/Nc2nc3ccccc3s2)cc([N+](=O)[O-])c1O	17.6	-10.2	29.1*	11.8	5.6	4.8	-11.3	-29.6
CCOC(=O)c1sc(NC(=O)CSc2nnnn2-c2ccccc2)nc1C	-4.6	-9.8	-2.1	-0.1	43.6	0.3	/	/
CC(CCc1ccccc1)NC(=O)c1ccccc1Cl (configuration not stated)	9.6	-0.3	-1.1	-11.4	24.4	0.6	/	/
COc1ccc(-c2noc(CNC(=O)Nc3ccc(F)cc3)n2)cc1	-5.7	-2.2	0.6	4.3	-3.3	17.9	/	/
Cc1ccc(F)c(NC(=S)Nc2cccc3ccccc23)c1	-17.9	-0.6	17.7*	10.6	-24.6	0.7	-5.7	-8.7
CN(/N=C/c1cc(Cl)cc(Cl)c1O)c1c(Cl)cccc1[N+](=O)[O-]	-2.5	-13.7	-0.4	-5.9	10.2	5.8	/	/
COc1cccc(NC(=O)c2sc(NC(=O)c3ccncc3)nc2C)c1	-9.0	-15.4	78.5*	10.3	-14.3	0.1	79.9*	41.4*
CCc1ccc(-c2cc(C(=O)Nn3cnnc3)c3ccccc3n2)cc1	-24.5	-14.8	30.1*	44.9	-33.0	0.0	55.7*	30.3*
CCOC(=O)C(CCCP(=O)(c1ccccc1)c1ccccc1)(NC(C)=O)C(=O)OCC	-9.1	-5.6	23.4*	15.3	-10.8	2.2	-8.9	-11.9
COc1cccc(N/C=C/C(=O)c2ccc(C)cc2)c1	3.4	3.4	19.5*	24.4	9.7	1.7	34.5*	27.8*
COc1ccc(-c2cc(C(F)(F)F)nc(SCC(=O)NCc3cccs3)n2)cc1	12.3	15.2	-0.3	3.3	-1.5	-1.1	/	/
CCS(=O)(=O)c1ccc2oc(Nc3ccccc3Br)nc2c1	16.1	-6.0	1.3	27.4	34.1	1.7	/	/
CC1=NN(c2ccccc2)C(=O)/C1=C\N(O)c1ccccc1	8.9	-2.7	41.0*	8.5	13.6	1.1	79.7*	-17.4
COc1ccc(N=CC2=C(O)c3ccccc3C2=O)cc1	-24.7	1.2	28.9*	59.5*	-18.4	-0.6	76.8*	79.7*
